Consider ten compounds from PubChem BioAssay AID2557 (NMMLSC, 2010).

Where “and” joins values, the source holds several entries; their conditions need not be identical. Equal values may be shown once. About 650 (0.2%) of roughly 330,000 compounds were called active. The entries come from a sample that favours actives as a whole. A number with no mark means an inactive call. Cut-off read from the data, not from the text of the source: active = inhibition above about 50%; inactive = the rest.

For this assay, the target named is Integrin alpha-4 (Homo sapiens) (UniProt P13612). The assay is described as follows: inhibition in human VLA-4 binding assay, primary screen, VLA-4 allosteric modulator project, MLPCN library, flow cytometry, VLA-4 expressing cells (AID 2557). The note with it: ligand binding flow cytometry, stronger effect = higher value, about 7 µM as worked out from the volumes in the protocol. In general terms: Flow cytometry measures light scatter and fluorescence of single cells or particles in a stream.
Integrin alpha-4 (Homo sapiens), sequence (P13612 whole entry, looked up): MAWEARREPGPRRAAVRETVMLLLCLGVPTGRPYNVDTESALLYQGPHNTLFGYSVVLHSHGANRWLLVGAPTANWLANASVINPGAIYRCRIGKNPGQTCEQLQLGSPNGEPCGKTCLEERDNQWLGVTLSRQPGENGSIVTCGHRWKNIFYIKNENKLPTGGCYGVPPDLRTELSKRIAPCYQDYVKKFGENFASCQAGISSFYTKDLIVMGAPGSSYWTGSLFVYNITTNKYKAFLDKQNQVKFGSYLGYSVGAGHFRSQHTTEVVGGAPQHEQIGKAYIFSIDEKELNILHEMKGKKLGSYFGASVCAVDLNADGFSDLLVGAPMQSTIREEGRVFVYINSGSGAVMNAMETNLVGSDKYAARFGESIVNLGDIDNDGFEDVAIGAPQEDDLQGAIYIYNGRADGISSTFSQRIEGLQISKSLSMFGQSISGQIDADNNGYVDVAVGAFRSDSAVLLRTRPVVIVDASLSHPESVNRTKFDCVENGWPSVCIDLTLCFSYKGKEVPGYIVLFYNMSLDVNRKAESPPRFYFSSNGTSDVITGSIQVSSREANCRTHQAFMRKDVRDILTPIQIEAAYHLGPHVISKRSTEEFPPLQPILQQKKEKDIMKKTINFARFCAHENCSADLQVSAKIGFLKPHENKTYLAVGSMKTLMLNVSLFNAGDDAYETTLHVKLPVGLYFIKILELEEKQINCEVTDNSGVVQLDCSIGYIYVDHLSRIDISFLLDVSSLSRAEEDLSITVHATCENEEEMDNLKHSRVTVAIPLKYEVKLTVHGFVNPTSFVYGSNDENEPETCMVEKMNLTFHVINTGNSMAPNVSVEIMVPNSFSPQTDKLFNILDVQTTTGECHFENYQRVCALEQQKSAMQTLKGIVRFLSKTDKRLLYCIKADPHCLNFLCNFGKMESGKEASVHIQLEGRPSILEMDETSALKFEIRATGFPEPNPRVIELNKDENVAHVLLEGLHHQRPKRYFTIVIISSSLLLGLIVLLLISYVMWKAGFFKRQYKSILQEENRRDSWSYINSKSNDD
Broadly, the inhibition is the change of the read-out against control, counted positive when it falls. For `C=CCn1c(O)c(/C=N/N2CCOCC2)c(=O)[nH]c1=S`, the inhibition was 7.33%.
Turning to `CN(C)C(=O)Oc1cc(OC(=O)N(C)C)cc(C(O)CNC(C)(C)C)c1` (stereo not given), the inhibition is -22.5% and -5.62%.
As for `CCOC(=O)C1=C(C)OC(N)=C(C(=O)OC)C12C(=O)Nc1ccc(Br)cc12` (stereo not given), the inhibition is 15.8%.
As for `C=CCN1C(=O)C2(C(C(=O)OCC)=C(N)Oc3c2c(=O)oc2ccccc32)c2ccccc21` (stereo not given), the inhibition is 59.3% (active).
As for `CCc1nnc(NS(=O)(=O)c2ccc(N=Cc3c(O)n(-c4ccccc4)c(=O)[nH]c3=O)cc2)s1`, the inhibition was -0.39%.
To `Cc1nc2ccccc2c(=O)n1-c1ccc(Cl)cc1Cl` belongs 24.4%.
`COc1ccc(-n2c(-c3ccccc3)nc3ccccc3c2=O)cc1`: the inhibition was -3.5%.
Regarding `O=c1c2ccccc2nc(-c2ccc(Cl)cc2Cl)n1-c1ccncc1`, the inhibition was 62.6% (active).
As for `CCOC(=O)CC1=C(C(=O)OCC)C2(C(=O)N1)C(C(=O)OC)=C(N)Oc1ccccc12` (stereo not given), the inhibition was -7.95%.
To `Cn1c(O)c(C(=Nc2ccc(F)cc2)c2ccccc2)c(=O)n(C)c1=O` belongs 5.63%.
